# Data from PubChem BioAssay (NCI).
# About 83,000 compounds went through this panel and 20% of them were active in at least one assay; those are over-represented in the sample as a whole.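 How to read the values: 0–100, growth inhibition (40 = 60% inhibited); 0, no net growth; -100 to 0, cell death (-40 = 40% of starting cells died; -100 = all dead).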 Values without a mark were called inactive. Active and inactive are the calls of the source.
# Test system: MOLT-4 leukemia
# Test: NCI-60 one-dose screen, 48 h (100 = growth as untreated, 0 = no growth, -100 = all killed)
# Details: 10 µM unless noted
# Procedure: Growth inhibition of the MOLT-4 human tumor cell line is measured as a screen for anti-cancer activity. Cells are grown in 96 well plates and exposed to the test compound for 48 hours. Compounds are tested at a single concentration, which is 10^-5 M for most compounds. The reported endpoint is percent growth (GI% or GIPRCNT), where numbers from 0 - 100% represent growth inhibition, and numbers from -100% - 0 represent cell death. For example, a value of 40 represents 60% growth inhibition. A value of 0 means no net growth occurred over the course of the experiment. A value of -40 indicates 40% of cells at the beginning of the experiment died by the end of the experiment. A value of -100 means all cells are dead at the end of the experiment.
# NCI-60 Human Tumor Cell Lines Screen was performed using the standard one-dose NCI protocol, which is described in more detail at https://dtp.cancer.gov/discovery_development/nci-60/default.htm.
# Compounds with GIPRCNT values below 10 were considered active. Activity score was based on GIPRCNT using the following formula: […]
# Score is 0 for GIPRCNT values of 100 or above, 50 for GIPRCNT values of 0, and 100 for GIPRCNT values of -100.
row,Compound,growth
1,COc1cc(C2CC(c3ccc(Nc4nc(Nc5ccc(F)cc5)nc(Nc5ccc(Cl)cc5)n4)cc3)=NN2C(C)=O)cc(OC)c1OC (stereo not given),4.27% (active)
2,CCO/C=N/C1=C(C#N)C(c2ccc(OC)cc2)c2c(c3ccccc3n(C)c2=O)O1 (stereo not given),103%
3,CCn1c(Sc2nnc(NC(C)=O)s2)nc2c1c(=O)n(C)c(=O)n2C,113%
4,Cn1cc(-c2ccc3nc(-c4ccc(CC(=O)Nc5cc(C(C)(C)C)no5)cc4)cnc3c2)cn1,22.1% [30 µM]
5,CN(C)c1ccc(/C=C2\C=C(c3ccccc3)N(CCc3ccccc3)C2=O)cc1,86.5%
6,CN1C[C@@H](c2ccc(Cl)cc2)[C@]2(NC(=S)N(c3ccccc3)C2=O)[C@@]12C(=O)NC1C=CC(Br)=C[C@H]12 (stereo not given in full),21.4%
7,CCN(CC)c1ccc(Nc2ccc(CC(=O)c3ccccc3)cc2)cc1,102%
8,Cc1cc(=O)c2cc3nc(-c4cccnc4)oc3c(Br)c2o1,89.7%
9,C=C1C(=O)O[C@H]2[C@H]1CC/C(Cn1cc(CNCCc3c[nH]c4ccc(Cl)cc34)nn1)=C\CC[C@@]1(C)O[C@@H]21,0.755% (active)
10,Cc1nc(Nc2ccccn2)sc1C(=O)/C=C/c1ccc(Br)cc1,80%
11,CC(C)OC(=O)NNC(=O)c1ccncc1,102%
12,O=C1Nc2ccccc2SC1C1SC(=S)N(Cc2ccccc2)C1=O (stereo not given),67.3%
13,CCCCOc1nc2ccc(Cl)cc2cc1/C=C/C(=O)/C=C1/CC(c2cc3cc(Cl)ccc3nc2OCCCC)Nc2ccccc2N1 (stereo not given),100%
14,CC(=O)Nc1cccc(C2=CC(c3ccc(C)cc3)n3ncnc3N2)c1 (stereo not given),87.9%
15,CCN(CC)S(=O)(=O)c1ccc(O)c(NC(=O)c2[nH]c(C)c(C(C)=O)c2CCc2ccc(Cl)cc2)c1,28.3%
16,CCOC(=O)c1c(C)nc2c(c1N)/C(=C/c1cc(OC)c(OC)c(OC)c1)C(=O)N2c1ccc(OC)cc1,17.6%
17,Cc1cccc(-c2cc(O)c(C(=O)N3CCOCC3)s2)c1,21.6%
18,O=C(O)c1ccc(CO)o1,100%
19,O=S(=O)(Nc1ccsc1-c1nc(-c2ccccc2)no1)c1cc(Cl)cc(Cl)c1,104%
20,CC(/C=N/NC(=O)c1cc(-c2ccco2)[nH]n1)=C\c1ccccc1,96.6%

row,Compound,growth
1,C[C@]12CCC(=O)C[C@H]1CC[C@@H]1[C@@H]2CC[C@@]2(C)[C@H]1CC[C@]2(O)C(=O)CO,107%
2,COc1ccc(/C(C)=C(\c2ccc(Cl)cc2)c2ccc(OCCN3CCCCCC3)cc2)cc1F,26.6%
3,O=C1/C(=C/c2ccccc2[N+](=O)[O-])COc2ccc(O)c(O)c21,-8.56% (active)
4,CCCCCOC(=O)c1cccc(NC(=O)CN(CC)CC)c1,87.5%
5,COc1ccc(/C=C2\COc3ccc(O)cc3C2=O)c(OC)c1,36.8%
6,CC(C)c1ccc(C(=O)OC(=O)c2ccc(C(C)C)cc2)cc1,66.2%
7,CNC(=O)c1cc(Oc2ccc3nc(Nc4cc(Cl)cc(Cl)c4)ccc3c2)ccn1,33.7%
8,Cc1nc(Nc2ccc(NC(=S)Nc3ccccc3)cc2)nc2nc(Nc3ccc(S(=O)(=O)O)cc3)[nH]c(=O)c12,89.7%
9,Nc1ccc(CCCCc2ccccc2)c(Cl)c1,69.2%
10,Cc1ccc(NC(=O)C(Cl)Cl)cc1,14.2%
11,O=C1Nc2ccccc2/C1=N/N=C/c1ccc(OC2OC(CO)C(O)C(O)C2O)cc1 (stereo not given),112%
12,O=C1c2ccccc2C(=O)c2cc(Cn3cc[n+](Cc4ccc5ccccc5c4)c3)ccc21,79.1%
13,CN1C(=O)CCC(N2C(=O)c3cccc(NCCOCCOCCNC(=O)c4cc5c(o4)C(=O)c4ccccc4C5=O)c3C2=O)C1=O (stereo not given),11.1%
14,CCN(CC)CCNc1ccc(C)c2sc3cc(C)ccc3c(=O)c12,30.6%
15,O=[N+]([O-])c1ccc(-c2cc3c(Nc4ccc(Cl)c(C(F)(F)F)c4)ncnc3s2)cc1,9.22% (active)
16,Clc1ccc(-c2nnc(Cn3ccnc3)o2)cc1,96.5%
17,O=C(Nc1ccccc1)c1sc(-c2cccc(C(F)(F)F)c2)cc1O,87.7%
18,O=C1Nc2ccccc2/C1=N/N=C/c1ccsc1,103%
19,COc1ccc(-c2nc3ccccn3c2/C=C/C(=O)c2cc(OC)c(OC)c(OC)c2)cc1,61.6%
20,C[C@@H](C[C@H](CCOCc1cccnc1)c1ccccc1)c1cc2ccccc2o1,84.1%
